This is an account of results in PubChem BioAssay AID1347420 (Sanford-Burnham Center for Chemical Genomics, 2020).

The campaign covered roughly 1,300 compounds. About 980 (75%) were called active. Not shown: some 4% with an inconclusive outcome. This is one part of the list. Unmarked numbers belong to inactive results. Residues, ends and D or L forms follow the SMILES beside them. *: point of attachment. Cbz = O=C(OCc1ccccc1)*

For the assay, the target named is Sulfhydryl oxidase 1 (Homo sapiens) (UniProt O00391). In words: QSOX1 enzyme inhibitors, primary screen, biochemical, HyperBlu H2O2 luminescence, HTS (AID 1347420). Note: values above 100% were filed as inconclusive. The settings on record: recombinant QSOX1, HyperBlu H2O2 luminescence; at 12.5 µM; hits give high values; active = any value above zero.
Sulfhydryl oxidase 1 (Homo sapiens), sequence (O00391 whole entry, looked up): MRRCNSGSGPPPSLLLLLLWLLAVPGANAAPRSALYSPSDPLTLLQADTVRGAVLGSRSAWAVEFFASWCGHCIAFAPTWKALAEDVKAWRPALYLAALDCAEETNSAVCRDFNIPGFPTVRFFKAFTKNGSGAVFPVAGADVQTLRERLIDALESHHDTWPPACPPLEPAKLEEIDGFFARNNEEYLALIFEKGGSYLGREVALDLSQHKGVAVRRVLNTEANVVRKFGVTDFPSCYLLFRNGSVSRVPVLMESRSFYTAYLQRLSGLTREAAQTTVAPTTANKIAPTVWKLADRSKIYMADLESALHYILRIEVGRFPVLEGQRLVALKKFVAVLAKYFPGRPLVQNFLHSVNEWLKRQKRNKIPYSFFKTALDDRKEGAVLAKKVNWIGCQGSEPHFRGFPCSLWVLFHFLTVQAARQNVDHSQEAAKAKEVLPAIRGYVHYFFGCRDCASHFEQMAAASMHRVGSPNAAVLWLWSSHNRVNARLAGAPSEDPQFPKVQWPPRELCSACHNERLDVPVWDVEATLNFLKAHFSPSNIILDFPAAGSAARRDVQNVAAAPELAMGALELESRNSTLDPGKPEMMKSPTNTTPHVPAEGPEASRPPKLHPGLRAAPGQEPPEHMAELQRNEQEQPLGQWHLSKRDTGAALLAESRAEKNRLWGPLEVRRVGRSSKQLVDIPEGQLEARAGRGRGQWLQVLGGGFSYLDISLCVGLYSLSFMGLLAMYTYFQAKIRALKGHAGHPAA
Broadly, the inhibition is the change of the read-out against control, counted positive when it falls. As for `N[C@H](CO)C(=O)O`, the inhibition was 6.6% (active).
With `COC(=O)C1=CO[C@@H](O)[C@@H]2C(CO)=CC[C@H]12` the figure was 16.3% (active); with `CC[C@@H](C)[C@H]1O[C@]2(CC[C@@H]1C)C[C@@H]1C[C@@H](C/C=C(\C)[C@@H](O[C@H]3C[C@H](OC)[C@@H](O[C@H]4C[C@H](OC)[C@@H](O)[C@H](C)O4)[C@H](C)O3)[C@@H](C)/C=C/C=C3\CO[C@@H]4[C@H](O)C(C)=C[C@@H](C(=O)O1)[C@]34O)O2`, 10.8% (active).
With `NCCc1cnc[nH]1` the figure was 10.9% (active); with `CC(C)NC[C@H](O)COc1cccc2[nH]ccc12`, 12.2% (active); with `O=C1NC(c2cccc([N+](=O)[O-])c2)=CCN1c1ccccc1O`, 24.8% (active).
The value for `CC(C)(C)NCC(O)COc1nsnc1N1CCOCC1` (stereo unspecified) was 3.8% (active).
Take `Cc1nc(N=Nc2ccc(C(=O)O)cc2)c(COP(=O)(O)O)c(C=O)c1O`: the inhibition is 14.2% (active).
As for `Cn1c(=O)c2[nH]cnc2n(C)c1=O`, the inhibition was 20.2% (active).
With `CNc1ncnc2c1ncn2[C@@H]1O[C@H](CO)[C@H](O)C1O` (stereo partly specified) the figure was 12% (active); with `O=c1[nH]c2ccccc2c2ccccc12`, 10.9% (active).
For the compound `Cc1cccc(C2CN(C)CCc3c2cc(O)c(O)c3Cl)c1` (stereo unspecified), the inhibition is 97.2% (active).
Regarding `CC1=C(C(=O)O)N2C(=O)[C@@H](NC(=O)C(N)c3ccccc3)[C@H]2SC1` (stereo partly specified), the inhibition was 37.1% (active).
With `CC(=O)N[C@@H](CS)C(=O)O` the figure was 43.1% (active).
Take `Cc1scc2c1N(C(=O)CN1CCN(C)CC1)c1ccccc1NC2=O`: the inhibition was 1.1% (active).
In the case of `COc1ccccc1N1CCN(CCCCNC(=O)c2ccc3ccccc3c2)CC1`, the inhibition is 36.1% (active).
With `CC(=O)O[C@]1(C(C)=O)CC[C@H]2[C@@H]3C=C(Cl)C4=CC(=O)[C@@H]5C[C@@H]5[C@]4(C)[C@H]3CC[C@@]21C` the figure was -5.1%; with `Clc1ccc(N2CCN(Cc3c[nH]c4ncccc34)CC2)cc1`, 12.6% (active).
With `CCn1cc(C(=O)O)c(=O)c2cc3c(cc21)OCO3` the figure was -7.6%; with `CN(CC[C@@H](Oc1ccc(C(F)(F)F)cc1)c1ccccc1)CC(=O)O`, 21.6% (active).
`CCn1cc(C(=O)O)c(=O)c2ccc(C)nc21`: the inhibition was 10.1% (active).
With `CCCCCCCCCCCCCCCC(=O)NCCO` the figure was 8.6% (active).
The value for `N[C@@H](CCCC(=O)O)C(=O)O` was 16.9% (active); that for `CC1(C)CCC(NC(=O)[C@@H](N)CCC(=O)O)CC1` was 8.5% (active); that for `O=C1O/C(=C/Br)CCC1c1cccc2ccccc12` (stereo unspecified) was -10.8%.
The value for `COc1cccc(-c2cc(=O)c3ccccc3o2)c1N` was 7.6% (active).
Take `O=C1N(c2ccccc2)c2ccccc2C1(Cc1ccncc1)Cc1ccncc1`: the inhibition is 7.6% (active).
For the compound `CNCCC(Oc1ccccc1C)c1ccccc1` (stereo unspecified), the inhibition was 0.9% (active).
Consider `NCC(O)(CS(=O)(=O)O)c1ccc(Cl)cc1` (stereo unspecified), for which the inhibition is -0.3%.
With `O=C(O)CCC/C=C\C[C@@H]1[C@@H](/C=C/[C@H](O)C2Cc3ccccc3C2)[C@@H](F)C[C@@H]1O` the figure was -13.7%.
The value for `CC(C)(C)C(=O)Oc1ccc(S(=O)(=O)Nc2ccccc2C(=O)NCC(=O)O)cc1` was 18.6% (active).
With `CCCC(C(=O)OCCN(CC)CC)(c1ccccc1)c1ccccc1` the figure was 6.2% (active); with `Nc1nc2c(cnn2CCc2ccccc2)c2nc(-c3ccco3)nn12`, 17% (active).
For `CCN1/C(=C/C(C)=O)Sc2ccc(OC)cc21`, the inhibition was 58.1% (active).
The value for `CN(C)c1nc(N(C)C)nc(N(C)C)n1` was 31.3% (active).
With `COc1cc2c(cc1OC)-c1cc(=Nc3c(C)cc(C)cc3C)n(C)c(=O)n1CC2` the figure was 4.4% (active); with `CCCCC1C(=O)N(c2ccccc2)N(c2ccccc2)C1=O`, 11.8% (active); with `NS(=O)(=O)C#Cc1ccccc1`, 7% (active).
With `[N-]=[N+]=Nc1ccc(C(=O)CSC[C@H](NC(=O)CC[C@H](N)C(=O)O)C(=O)NCC(=O)O)cc1` the figure was 19.5% (active); with `NC(=O)C1=C[N+](=C2OC(COP(=O)(O)OP(=O)([O-])OC[C@H]3O[C@@H](n4cnc5c(N)ncnc54)C(OP(=O)(O)O)[C@H]3O)C(O)C2O)C=CC1` (stereo partly specified), -12.9%; with `CN[C@H](CC(C)C)C(=O)N[C@H]1C(=O)N[C@@H](CC(N)=O)C(=O)N[C@H]2C(=O)N[C@H]3C(=O)N[C@H](C(=O)N[C@H](C(=O)O)c4cc(O)cc(O)c4-c4cc3ccc4O)[C@H](O)c3ccc(c(Cl)c3)Oc3cc2cc(c3O[C@@H]2O[C@H](CO)[C@@H](O)[C@H](O)[C@H]2O[C@H]2C[C@](C)(N)[C@H](O)[C@H](C)O2)Oc2ccc(cc2Cl)[C@H]1O`, -8.2%.
Take `O=C(N[C@@H](Cc1ccccc1)C(=O)CCl)OCc1ccccc1`: the inhibition was 0.2% (active).
The value for `Cn1c(=O)c2[nH]c(-c3ccccc3)nc2n(C)c1=O` was 14.7% (active); that for `CCCCCC(O)c1cccc(OCc2ccc3ccccc3n2)c1` (stereo unspecified) was -4.5%; that for `Cc1ccc2c(c1)C(N1CCN(C)CC1)=Nc1cccnc1N2` was 42.7% (active).
For `NC(=O)c1ccccc1`, the inhibition is -9.9%.
With `CN(C(=O)CCCOc1ccc2[nH]c(=O)ccc2c1)C1CCCCC1` the figure was 13.1% (active).
The value for `Cn1c(=O)c2c(ncn2C)n(C)c1=O` was -2%; that for `COc1cc([C@@H]2c3cc4c(cc3[C@@H](O[C@@H]3O[C@@H]5CO[C@@H](C)O[C@H]5[C@H](O)[C@H]3O)[C@H]3COC(=O)[C@H]23)OCO4)cc(OC)c1O` was 31.7% (active).
With `CC(C)NCC(O)c1ccc(NS(C)(=O)=O)cc1` (stereo unspecified) the figure was 4.1% (active).
On to `CN1C2CC(OC(=O)[C@H](CO)c3ccccc3)CC1C1OC12` (stereo partly specified), for which the inhibition is 10.8% (active).
The value for `CC(=O)N[C@H](C(=O)O)C(C)(C)SN=O` was 10.5% (active); that for `O=C(O)c1ccccc1Nc1cccc(OCc2ccc3ccccc3n2)c1` was 70.1% (active).
The value for `CC1=C(/C=C/C(C)=C/C=C/C(C)=C/C(=O)Nc2ccc(O)cc2)C(C)(C)CCC1` was 29.7% (active); that for `OC[C@H]1O[C@@H](n2cnc3cncnc32)[C@H](O)[C@@H]1O` was 17% (active).
The value for `NC(N)=N[C@@H](CCC(=O)O)C(=O)O` was 10.9% (active); that for `O=C(O)CC1CCCc2ccccc2C1O` (stereo unspecified) was 8.6% (active).
`CC(C)[C@H](NC(=O)OCc1ccccc1)C(=O)N[C@H](C=O)Cc1ccccc1` (Cbz-Val-Phe-aldehyde): the inhibition is -15.7%.
Regarding `C=CCc1ccccc1OCC(O)CNC(C)C` (stereo unspecified), the inhibition is 1.7% (active).
With `COc1cc([C@@H]2c3cc4c(cc3[C@H](O)C3COC(=O)[C@@H]32)OCO4)cc(OC)c1OC` (stereo partly specified) the figure was 10.7% (active).
The value for `Cn1c(=O)[nH]c2ncn(C)c2c1=O` was -0.4%.
With `O=C1NCc2c1c1c3ccccc3[nH]c1c1[nH]c3ccccc3c21` the figure was 13.3% (active); with `CCCC(CCC)C(=O)O`, 40.8% (active); with `CN(C)CCOC(c1ccccc1)c1ccccc1`, 15.9% (active).
For the compound `O=c1n(CCCN2CCN(c3cccc(Cl)c3)CC2)nc2ccccn12`, the inhibition was 45.2% (active).
With `NCCCS(=O)(=O)O` the figure was 14.2% (active); with `Nc1nc(Cl)nc2c1ncn2[C@@H]1O[C@H](CO)[C@H](O)C1O` (stereo partly specified), 13.7% (active).
With `N[C@H]1CONC1=O` the figure was 3.7% (active); with `CCCN(CCc1ccccc1)C1CCc2c(O)cccc2C1` (stereo unspecified), 14% (active).
The value for `CC(C)c1cccc(C(C)C)c1N1C(=O)c2ccc(O)cc2C1=O` was -98.1%; that for `COc1cc(C(O)CO)ccc1OS(=O)(=O)O` (stereo unspecified) was 2.7% (active).
